AGP1 TOR yeast: alters AGP1-GFP fluorescence in TOR pathway yeast screen; S. cerevisiae AGP1-GFP multiplex flow cytometry, 3 h; GFP as percent of DMSO wells; GFP response vs DMSO, % at 10 µM; 0.02% of 320,000 active; AID 2066;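 active = GFP response relative to DMSO above a set limit, near screen average plus 3 SD, cut at about 150% in these data; inconclusive = fewer than 70 cells counted for the yeast strain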;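 note: median GFP channel fluorescence of the gated AGP1 strain per well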
MEP2-GFP yeast: modulators of TOR pathway MEP2-GFP in S. cerevisiae. 0.51% of 330,000 active. GFP response vs DMSO, % at 10 µM. AID 2016. S. cerevisiae MEP2-GFP strain, flow cytometry GFP, 3 h; 100% = DMSO control level;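 active = GFP response versus DMSO above a set limit, roughly screen mean plus 3 SD, cut at about 180% in these data; inconclusive = fewer than 70 cells counted for a yeast strain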;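 note: median GFP fluorescence of the barcode-gated MEP2-GFP cells per well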
LAP4 TOR yeast: modulators of TOR pathway LAP4-GFP in S. cerevisiae; 0.34% of 320,000 active; S. cerevisiae LAP4-GFP multiplex, flow cytometry GFP, 3 h; median GFP as percent of DMSO wells; GFP response vs DMSO, % at 10 µM;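 active = GFP response vs DMSO above a set limit, about the screen mean plus 3 SD, cut at about 150% in these data; inconclusive = under 70 cell events counted for the yeast strain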
CIT2 TOR yeast: yeast TOR pathway CIT2-GFP modulation; S. cerevisiae CIT2-GFP strain, flow cytometry, 3 h; 100 means same as DMSO wells; GFP response vs DMSO, % at 10 µM; 0.065% of 320,000 active; AID 2029;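 active = GFP response relative to DMSO above a set limit, near the screen mean plus 3 SD, cut at about 150% in these data; inconclusive = Fewer than 70 cells measured for a yeast strain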;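 note: ratio of well median GFP fluorescence to mean of DMSO wells on the plate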
RPL19A TOR yeast: modulators of TOR pathway RPL19A-GFP in S. cerevisiae | S. cerevisiae RPL19A-GFP strain, flow cytometry, 3 h; stronger effect = lower value | percent response vs DMSO, % at 10 µM | 0.3% of 330,000 active | AID 2025;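 active = percent response vs DMSO below 50%; inconclusive = fewer than 70 events counted for the yeast strain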;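 note: median channel GFP fluorescence of the barcoded RPL19A-GFP strain; lower means less RPL19A-GFP as with rapamycin TOR inhibition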
Numbers stand for hits; . = inactive; ? = inconclusive; / = not tested or not shown; [ ] = remark or other dose. In the library only some 0.92% were active in any assay of this set; here they are far more common.

SMILES	AGP1 TOR yeast	MEP2-GFP yeast	LAP4 TOR yeast	CIT2 TOR yeast	RPL19A TOR yeast
Cc1noc(C)c1C(=O)Nc1ccc(F)cc1	.	.	.	.	.
CC1CCc2c(C(=O)Nc3ccc(N4CCOCC4)cc3)csc2C1 (stereo unspecified)	.	.	.	.	.
CC1(C)CC(=O)c2sc(N3CCCCC3)nc2C1	.	218[may fluoresce violet]	.	?	.
Cc1cc(-c2ccc(N=Nc3c(S(=O)(=O)O)cc4cc(S(=O)(=O)O)cc(N)c4c3O)c(C)c2)ccc1N=Nc1c(S(=O)(=O)O)cc2cc(S(=O)(=O)O)cc(N)c2c1O	.	.	400[may fluoresce red]	.	?
CN(Cc1ccccc1C#N)S(=O)(=O)c1cccs1	.	.	.	.	.
COC(=O)C(CC(C)C)NC(=O)CSc1nc(-c2ccccc2)c(C#N)c(=O)[nH]1 (stereo unspecified)	?	228.0[may fluoresce violet]	.	?	45.5[may fluoresce violet]
Cc1[nH][nH]c(=O)c1C(c1ccc(N(C)C)c(Br)c1)c1c(C)[nH][nH]c1=O	.	.	172.2	.	.
O=C(c1ccccc1[N+](=O)[O-])n1cnc2ccccc21	.	.	.	156.8	.
CCSc1nnc(NS(=O)(=O)c2ccc(C)cc2)s1	.	.	.	.	.
O=[N+]([O-])c1cc(/C=N/O)ccc1Oc1ccccc1Cl	.	187	.	.	.
CCOc1ccc(Nc2nc(N(C)c3ccccc3)nc(N)c2[N+](=O)[O-])cc1	.	199	.	.	.
COc1cc(C(=O)O/N=C2\C=CC(=O)C=C2C)cc(OC)c1OC	.	.	.	.	.
COc1ccc(-c2cn[nH]c2C)cc1OC	.	.	.	.	.
Nc1c(C(=O)Nc2nc3ccccc3s2)sc2nc(-c3cccs3)ccc12	.	.	.	.	.
CCOC(=O)c1c(C)[nH]c(C)c1C(=O)COC(=O)/C=C/c1cccc(C(F)(F)F)c1	.	.	.	.	.
CC(=O)N1CCc2cc(S(=O)(=O)CCC(=O)NCCc3ccccc3)ccc21	?	.	.	?	28[may fluoresce violet]
C=CCNC(=O)COC(=O)c1cc(S(=O)(=O)N2CCCCC2)ccc1Cl	.	.	.	.	.
Cc1ccc(C(C(=O)NC2CCCCC2)N(CCCN2CCOCC2)C(=O)c2snc(C(N)=O)c2N)cc1 (stereo unspecified)	.	181	.	.	41
CCC(CC)C(=O)NCc1ccc(OC)cc1	.	.	.	.	.
O=C(CSc1nnc2ccc(-c3ccc(Br)cc3)nn12)NCC1CCCO1 (stereo unspecified)	.	.	.	.	.
Cc1ccc(-n2c(Cl)c(Cl)nc(Cl)c2=O)cc1	.	.	182.8[may fluoresce violet]	?	.
Cc1cc(N=Nc2ccccc2C(=O)O)c(C)c(C)c1O	.	.	.	150.5	.
Brc1ccc(-c2ccc(/C=N/Nc3nc4ccccc4[nH]3)o2)cc1	?	.	.	?	38.6[may fluoresce violet]
CCN(CC)CCn1c(N)nc2ccccc21	.	317.2[may fluoresce violet]	.	?	.
S=C(NC1CC1)N1CCCc2ccccc21	.	.	.	.	.
SMILES	AGP1 TOR yeast	MEP2-GFP yeast	LAP4 TOR yeast	CIT2 TOR yeast	RPL19A TOR yeast
CCc1ccc(NC(=O)CSc2nnnn2-c2cccnc2)cc1	.	.	.	.	.
CCC(C)(C)n1nnnc1C(c1ccc(O)c(OC)c1)N1CCc2ccccc2C1 (stereo unspecified)	.	.	.	152	.
C(=N\Nc1nc2ccccc2[nH]1)/c1ccccc1	.	.	.	.	.
Cc1ccccc1C(=O)c1cccn1CC(=O)NCc1cccc(Cl)c1	.	.	.	.	.
COC(=O)c1cc2n(n1)CCN(Cc1cccc(OC)c1)C2=O	.	.	.	.	.
Cc1ccc(OCC2Cn3c(nc4c3c(=O)[nH]c(=O)n4C)O2)cc1C (stereo unspecified)	.	.	.	.	.
COc1ccc(N2CCN(c3nc4c(C)cccn4c(=O)c3/C=C(\C#N)C(N)=O)CC2)cc1	.	195	.	.	.
CCOC(=O)CNC(=O)c1cn(CC(C)C)c(=O)c2cc(OC)c(OC)cc12	?	248[may fluoresce violet]	.	?	41[may fluoresce violet]
c1ccc2oc(-c3ccn[nH]3)cc2c1	.	.	.	.	.
O=C(CN1CCS(=O)(=O)CC1)N/N=C/c1cccc(C(F)(F)F)c1	.	.	.	150.4	.
COc1ccc(CCN2CC(C(=O)OCC(=O)N(C)Cc3ccccc3)CC2=O)cc1OC (stereo unspecified)	.	.	.	.	.
CCn1nnc2cc(C(=O)NCC(c3ccccc3OC)N(C)C)ccc21 (stereo unspecified)	?	.	.	?	46[may fluoresce violet]
CCCC(=O)Nc1c2c(nn1-c1ccc([N+](=O)[O-])cc1)CS(=O)(=O)C2	.	.	.	.	.
O=C(CN1CCCCC1)NNc1nc(-c2ccccc2)c2cc(Br)ccc2n1	.	.	.	.	.
Cc1cccn2c(=O)c3cc(C(=O)NCC4CCCO4)c(=N)n(C4CCCC4)c3nc12 (stereo unspecified)	?	?	.	?	24[may fluoresce violet]
CC1C2=C(CC(C)(C)CC2=O)NC2=C1C(=O)CC(C)(C)C2	.	.	.	?	43[may fluoresce violet]
O=C(NCC(=O)N1CCN(c2ccccc2O)CC1)C1CCCCC1	.	.	.	.	.
O=c1c2sccc2nc(SCc2ccc([N+](=O)[O-])cc2)n1Cc1ccccn1	.	.	.	.	.
Cc1ccc2nc(/C(C#N)=C/c3ccccc3C(=O)O)[nH]c2c1	.	.	.	.	.
O=C(O)c1cccc(NC(=S)NC(=O)c2cccc(OCc3ccccc3)c2)c1	.	.	.	.	.
O=C(CSc1ccc(-c2ccccn2)nn1)N1CCCCC1	.	.	216.6	.	.
Cc1ccccc1NC(=O)CCCNC(=O)c1ccc(Cl)cc1	?	?	?	?	27[may fluoresce violet]
Cc1cc(=O)oc2cc(OC(C)C(=O)NC3CCCC3)ccc12 (stereo unspecified)	.	192.6	157.0	.	.
COC(=O)c1csc(S(=O)(=O)N2CCCCC2)c1OC	.	.	.	.	.
Cc1ccc([N+](=O)[O-])cc1NC(=O)C(C)N1CCCCC1 (stereo unspecified)	.	185[may fluoresce violet]	.	?	49[may fluoresce violet]
CCc1nn(CC(=O)NCCCN(C)Cc2ccccc2)c(=O)c2cc3sc(C)cc3n12	.	.	.	.	.
Cc1nn(Cc2ccc(Cl)cc2)c(=O)n1N(C)c1ncc(C(F)(F)F)cc1Cl	/	207	.	.	.
CC(=O)NC(c1cc(Cl)c2cccnc2c1O)C(C)C (stereo unspecified)	.	.	.	.	.

Screens as filed in PubChem.
